These results are taken from PubChem BioAssay (NCI).

SMILES strings stand for the structures. This is part of a sample that, as a whole, favours compounds with a hit. Of some 83,000 tested, about 20% had one in any assay.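 Note: values are percent growth. 100 is the growth of untreated cells, values between 100 and 0 indicate rising inhibition; between -100 and 0 indicates cell death.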 A number with no mark means an inactive call. Active and inactive are the calls of the source. How the source made its calls: active means growth percent below 10; inactive means the rest.

Test systems include SR leukemia; OVCAR-8 ovarian; OVCAR-5 ovarian; OVCAR-4 ovarian; SK-OV-3 ovarian; IGROV1 ovarian; OVCAR-3 ovarian; NCI/ADR-RES ovarian; T-47D breast; BT-549 breast; MDA-MB-435 melanoma; SW-620 colon; MCF7 breast; HCT-116 colon; HCC-2998 colon; KM12 colon; RPMI-8226 leukemia; HS 578T breast.
Common to all, as to assay: NCI-60 one-dose screen, 48 h (100 = growth as untreated, 0 = no growth, -100 = all killed)
Holding throughout (conditions): 10 µM unless noted

Turning to `CN1C(=O)N(C)C2C1NN=c1s/c(=C\c3ccc(Br)cc3)c(=O)n12` (stereo unspecified), the growth in the experiment with SR leukemia is 13.5%; in the experiment on OVCAR-8 ovarian, 33.7%; with OVCAR-5 ovarian it was 56.8%; in the experiment on OVCAR-4 ovarian, 61.6%; in the experiment on SK-OV-3 ovarian, 29.5%; with IGROV1 ovarian it was 48.1%. Further, the growth in the experiment on OVCAR-3 ovarian is 0.921% (active); in the experiment on NCI/ADR-RES ovarian it was 17%; in the experiment with T-47D breast, 28.7%; with BT-549 breast, 50.8%; in the experiment on MDA-MB-435 melanoma it was -50.4% (active); in the experiment with SW-620 colon, 20%. Further, the growth with MCF7 breast is 13.4%; with HCT-116 colon, 25%; with HCC-2998 colon, 53%; in the experiment on KM12 colon, 23.3%.
Consider `N/C(=C\C(=O)n1nc(-c2ccccc2)cc1N)c1ccccc1`, for which the growth in the experiment with RPMI-8226 leukemia is 42.8%; in the experiment on OVCAR-8 ovarian, 60.6%; in the experiment with OVCAR-5 ovarian, 70.9%; with OVCAR-4 ovarian it was 72%; with SK-OV-3 ovarian it was 65.5%; with IGROV1 ovarian, 16.5%. For the same compound, the growth with OVCAR-3 ovarian was 20.2%; in the experiment with HS 578T breast, -6.87% (active); in the experiment with NCI/ADR-RES ovarian, 17%; with T-47D breast, 47%; with BT-549 breast it was 30.1%; in the experiment with MDA-MB-435 melanoma, -0.658% (active). Moreover, the growth with SW-620 colon is 36.1%; with MCF7 breast, 35%; in the experiment on HCT-116 colon it was 27.4%; in the experiment on HCC-2998 colon it was 43.9%; with KM12 colon it was 30%.
Turning to `Cc1c(C(=O)CCl)c(=O)n(-c2ccccc2)n1C`, the growth in the experiment with SR leukemia is 20.1%; in the experiment on OVCAR-8 ovarian, 72.3%; in the experiment on OVCAR-5 ovarian, 94.5%; with SK-OV-3 ovarian, 103%; in the experiment on IGROV1 ovarian, 48.6%; with OVCAR-3 ovarian, 18.4%. Also, the growth is 57.5% in the experiment on HS 578T breast; 83.3% in the experiment with NCI/ADR-RES ovarian; 34.3% in the experiment on T-47D breast; 61.2% in the experiment with BT-549 breast; 40% in the experiment with MDA-MB-435 melanoma; 36.6% in the experiment with SW-620 colon. Also, the growth with MCF7 breast is 38.2%; in the experiment with HCT-116 colon, 32%; in the experiment with HCC-2998 colon it was 85.9%; with KM12 colon, 88.7%.
`COc1cc(/C=N/NC(=O)Cn2c(-c3ccc(C)o3)nc3ccccc32)ccc1OCc1ccccc1`: the growth with SR leukemia is 74.5%; with OVCAR-8 ovarian it was 81.3%; in the experiment with OVCAR-5 ovarian, 88.1%; in the experiment with SK-OV-3 ovarian, 91.7%; in the experiment with IGROV1 ovarian it was 94.3%; in the experiment with OVCAR-3 ovarian, 82%. Moreover, the growth in the experiment with HS 578T breast was 70.4%; with NCI/ADR-RES ovarian, 92.6%; with T-47D breast it was 69.2%; in the experiment with BT-549 breast, 92%; in the experiment with MDA-MB-435 melanoma, 96.9%; with SW-620 colon, 89.9%. Further, the growth with HCT-116 colon was 71.9%; in the experiment on HCC-2998 colon, 103%; with KM12 colon it was 85.1%.
Take `CN1C2CCC1/C(=C\c1ccc(Cl)cc1)C(=O)/C2=C/c1ccc(Cl)cc1`: the growth with RPMI-8226 leukemia is 20.2%; in the experiment on OVCAR-8 ovarian, -27.1% (active); in the experiment with OVCAR-5 ovarian, 102%; with OVCAR-4 ovarian it was 63.5%; in the experiment on SK-OV-3 ovarian it was 93.4%; in the experiment with IGROV1 ovarian, 68.8%. The growth in the experiment with OVCAR-3 ovarian was 46%; with HS 578T breast, 75.5%; in the experiment on NCI/ADR-RES ovarian, 43.7%; in the experiment on T-47D breast, 59.7%; in the experiment on BT-549 breast, 70.6%; in the experiment with MDA-MB-435 melanoma it was 63.9%. The growth in the experiment with SW-620 colon is 57.5%; in the experiment with MCF7 breast, 22.7%; with HCT-116 colon, 17.4%; in the experiment on HCC-2998 colon, 112%; with KM12 colon, 54.3%.
As to `CCN(CC)CCCC(C)Nc1ccnc2ccc(Oc3ccccc3)cc12` (stereo unspecified), the growth was 76.7% in the experiment on RPMI-8226 leukemia; 76.7% in the experiment with OVCAR-8 ovarian; 88.6% in the experiment with OVCAR-5 ovarian; 66.6% with OVCAR-4 ovarian; 114% in the experiment with SK-OV-3 ovarian; 77% in the experiment on IGROV1 ovarian. Also, the growth is 76.8% in the experiment on OVCAR-3 ovarian; 82% with HS 578T breast; 92.8% in the experiment with NCI/ADR-RES ovarian; 70.7% in the experiment on T-47D breast; 67.3% in the experiment on BT-549 breast; 25.8% in the experiment on MDA-MB-435 melanoma. Moreover, the growth with SW-620 colon was 81.3%; in the experiment with MCF7 breast, 69%; with HCT-116 colon, 48.7%; in the experiment with HCC-2998 colon it was 84%; with KM12 colon it was 86.3%.
With `O=[N+]([O-])c1ccc(N/N=C/c2ccccc2O)nc1`, the growth with SR leukemia is 14.8%; in the experiment on OVCAR-8 ovarian it was 24.3%; in the experiment with OVCAR-5 ovarian it was 60.9%; in the experiment on SK-OV-3 ovarian, 32.7%; in the experiment on IGROV1 ovarian, 18.6%; in the experiment with OVCAR-3 ovarian it was 69.1%. For the same compound, the growth in the experiment with NCI/ADR-RES ovarian is 21.3%; with BT-549 breast, 47.8%; in the experiment on MDA-MB-435 melanoma, 46.8%; in the experiment with SW-620 colon, 52.6%; with MCF7 breast, 16.8%; in the experiment with HCT-116 colon, 22.3%. Also, the results for the growth with HCC-2998 colon and in the experiment on KM12 colon were 14.7% and 27%, respectively.
In the case of `Fc1ccc(-c2nc(-c3ccc(-c4nc5ccc(F)cc5[nH]4)cc3)no2)cc1`, the growth was 88.1% in the experiment with RPMI-8226 leukemia; 86.5% in the experiment on OVCAR-8 ovarian; 94.7% with OVCAR-5 ovarian; -8.43% (active) with OVCAR-4 ovarian; 39.8% in the experiment with SK-OV-3 ovarian; 74.3% with IGROV1 ovarian. Moreover, the growth with OVCAR-3 ovarian is 94.3%; in the experiment with HS 578T breast it was 71.3%; with NCI/ADR-RES ovarian, 73.9%; in the experiment on T-47D breast it was 62.8%; in the experiment with BT-549 breast, 60.1%; with MDA-MB-435 melanoma it was 68.2%. Further, the growth with SW-620 colon was 64.7%; in the experiment with MCF7 breast it was 52.5%; in the experiment on HCT-116 colon, 73%; in the experiment on HCC-2998 colon it was 82.2%; with KM12 colon, 60.5%.
`CCCCc1nc(Cl)c(C2CC(c3ccc(S(N)(=O)=O)cc3)=NN2c2cc(Cl)cc(Cl)c2)[nH]1` (stereo unspecified): the growth in the experiment with SR leukemia was 0.947% (active); in the experiment on OVCAR-8 ovarian, 47.1%; in the experiment with OVCAR-5 ovarian, 65.7%; in the experiment on SK-OV-3 ovarian it was 69.6%; in the experiment with IGROV1 ovarian it was 65.6%; in the experiment with OVCAR-3 ovarian, 45%. The growth in the experiment with NCI/ADR-RES ovarian is 90%; in the experiment on T-47D breast it was 42.5%; with BT-549 breast, 60.3%; with MDA-MB-435 melanoma, 35.7%; with SW-620 colon, 58%; with MCF7 breast, 6.51% (active). Moreover, the growth is 14.7% in the experiment on HCT-116 colon, 29.4% in the experiment with HCC-2998 colon and 32.1% with KM12 colon.
Consider `N=C(N)c1ccc(NCCNc2ccc(C(=N)N)cc2)cc1`, for which the growth in the experiment with RPMI-8226 leukemia was 82.8%; in the experiment on OVCAR-8 ovarian it was 92.4%; with OVCAR-5 ovarian it was 95.1%; with OVCAR-4 ovarian it was 110%; in the experiment on SK-OV-3 ovarian, 133%; in the experiment on IGROV1 ovarian, 98.5%. Also, the growth in the experiment with OVCAR-3 ovarian was 110%; with HS 578T breast it was 109%; in the experiment with NCI/ADR-RES ovarian, 99%; in the experiment with T-47D breast, 137%; with BT-549 breast, 133%; in the experiment on MDA-MB-435 melanoma it was 105%. In addition, the growth with SW-620 colon was 106%; in the experiment on MCF7 breast, 101%; with HCT-116 colon, 114%; in the experiment on HCC-2998 colon, 119%; in the experiment on KM12 colon, 105%.
